# Measured values: PubChem BioAssay (EPA / NIEHS)
# Inconclusive results are not listed. The source made the active and inactive calls. The calls were made as follows: active = hit-call score of the fitted dose curve at least 0.9, where 1 is the maximum; inconclusive = response in the unintended direction; inactive = score below 0.9.
# Key:
# [1] = target: Cellular tumor antigen p53 (Homo sapiens) (UniProt P04637); test: TOX21_p53_BLA_p2_ratio: Tox21 HCT-116 p53 Agonism Beta-lactamase Assay, Ratio, Phase 2 (AID 2283592)
# Procedure, shortened: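 DMSO-normalized, positive-direction endpoint derived from the 460 nm/530 nm FRET ratio in HCT116 p53 beta-lactamase reporter cells exposed 16 h at 37C and loaded with CCF4-AM for 2 h.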
# [2] = target: Cellular tumor antigen p53 (Homo sapiens) (UniProt P04637); test: TOX21_p53_BLA_p3_ratio: Tox21 HCT-116 p53 Agonism Beta-lactamase Assay, Ratio, Phase 3 (AID 2283596)
# Procedure, shortened: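 Cells were seeded at 4000/well, rested 5 h at 37C, then dosed with DMSO compound solutions (217-fold dilution) for 16 h. CCF4-AM substrate was loaded for 2 h at room temperature, and the 460/530 nm emission ratio was fitted for gain of signal versus DMSO.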
# [3] = target: Cellular tumor antigen p53 (Homo sapiens) (UniProt P04637); test: TOX21_p53_BLA_p4_ratio: Tox21 HCT-116 p53 Agonism Beta-lactamase Assay, Ratio, Phase 4 (AID 2283601)
# Procedure, shortened: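 Signal is the blue/green (460nm/530nm) ratio of cleaved versus uncleaved CCF4-AM substrate, read after 2 h substrate loading. Cells were HCT116 carrying the p53-responsive beta-lactamase reporter, dosed 16 h at 37C, 5% CO2; CellTiter-Glo measured in parallel.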
# [4] = TOX21_p53_BLA_p4_viability: Viability Assessment in the Tox21 HCT-116 p53 Agonism Beta-lactamase Assay, Phase 4 (AID 2283597);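 also: hits lower the luminescence signal meaning cytotoxicity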
# Procedure, shortened: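 In this multiplexed secondary endpoint, HCT116 cells (4000 per well, compound at 5 h, 16 h treatment) received CellTiter-Glo after the beta-lactamase read. Luminescence after 30 min RT reflects ATP, and falling signal marks cytotoxicity.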
# [5] = target: Cellular tumor antigen p53 (Homo sapiens) (UniProt P04637); test: TOX21_p53_BLA_p5_ratio: Tox21 HCT-116 p53 Agonism Beta-lactamase Assay, Ratio, Phase 5 (AID 2283599)
# Procedure, shortened: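 Beta-lactamase reporter ratio (blue 460 nm over green 530 nm, 405 nm excitation) after 2 h CCF4-AM loading, in HCT-116 cells exposed 16 h at 37 C to compounds pinned at 217-fold dilution. Increases relative to DMSO baseline scored.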
# [6] = TOX21_p53_BLA_p5_viability: Viability Assessment in the Tox21 HCT-116 p53 Agonism Beta-lactamase Assay, Phase 5 (AID 2283600)
# Procedure, shortened: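 Here cell health was gauged by ATP levels in wells holding 4000 cells, each treated 16 h with DMSO-delivered compounds at 217-fold dilution; reduced luminescence marked toxicity.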
# PGR (gene 5241) [7] = target: PGR (gene 5241) (UniProt P06401); test: TOX21_PR_BLA_Followup_Antagonist_ratio: Tox21 HEK293 Progesterone Receptor (PR) Antagonism Beta-lactamase Follow-Up Assay, Ratio (AID 2283934);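 also: PR-UAS-bla HEK293T cells stimulated with 1 nM R5020 agonist for 16 hr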
# Procedure, shortened: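 Cells are plated, rested 6 hr, then dosed with test compound in DMSO and challenged with 1 nM promegestone. After 16 hr incubation, substrate loading for 2 h at room temperature precedes fluorescence reading; viability is measured in the same wells.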
# [8] = TOX21_PR_BLA_Followup_Agonist_viability: Viability Assessment in the Tox21 HEK293 Progesterone Receptor (PR) Agonism Beta-lactamase Follow-Up Assay (AID 2283935);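 also: signal loss means lower viability so actives are cytotoxic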
# Procedure, shortened: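 Cells were plated in medium with 2% charcoal-stripped FBS and rested 6 hr. Compounds in DMSO were then added for 16 hr at 37C, followed by the FRET substrate step and CellTiter-Glo luminescence after 30 min.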
# PGR (gene 5241) [9] = target: PGR (gene 5241) (UniProt P06401); test: TOX21_PR_LUC_Followup_Antagonist: Tox21 HEK293 Progesterone Receptor (PR) Antagonism Luciferase Follow-Up Assay (AID 2283938);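 also: curve fitted upward as signal gain over DMSO baseline despite antagonist label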
# Procedure, shortened: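 Luciferase reporter in HEK293-PR-A-luc cells: 16 h compound treatment at 37C, ONE-Glo luminescence detection, DMSO as negative control and baseline.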
# [10] = TOX21_PR_LUC_Followup_Agonist_viability: Viability Assessment in the Tox21 HEK293 Progesterone Receptor (PR) Agonism Luciferase Follow-Up Assay (AID 2283941);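 also: loss of signal means cytotoxicity so actives lower viability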
# Procedure, shortened: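 Multiplexed viability endpoint of the PR agonist luciferase follow-up: HEK293-PR-A-luc cells treated 16 h at 37C, with viability scored as decrease in CellTiter-Glo ATP signal.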
# [11] = target: Thyroid hormone receptor alpha (Rattus norvegicus) + Thyroid hormone receptor beta (Rattus norvegicus) (UniProt P18113+P63059); test: TOX21_TR_LUC_GH3_Antagonist_Followup: Tox21 GH3 Thyroid Hormone Receptor Antagonism Luciferase Follow-Up Assay (AID 2283942)
# Procedure, shortened: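 Loss of T3-driven (1.0 nM final) reporter activity in GH3 cells was read by ONE-Glo luminescence after 24 h incubation at 37C; 15-point compound series spanned 92 uM to 5nM final, 1,500 cells/well.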
# THRA (gene 7067) = THRA (gene 7067) (UniProt P10827); test: TOX21_TRA_COA_Antagonist_Followup_ratio: Tox21 Thyroid Hormone Receptor alpha Antagonism through Coactivator Recruitment Follow-Up Assay, Ratio (AID 2283953)
# Procedure, shortened: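 GST-TRα LBD 2.5 nM, BSA 0.10%, + cpd; then FITC-SRC-2 peptide 200 nM + Tb-anti-GST Ab 2 nM. TR-FRET ratio 520/495 nm. Norm: DMSO = 0%, T3 = 100%.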
# THRB (gene 7068) [12] = target: THRB (gene 7068) (UniProt P10828); test: TOX21_TRB_BLA_Antagonist_Followup_ratio: Tox21 Thyroid Hormone Receptor beta Antagonism Beta-lactamase (BLA) Follow-Up Assay, Ratio (AID 2283958)
# Procedure, shortened: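 Cells were plated and allowed to attach for 5 h, then dosed with compounds in DMSO at 11 concentrations for 18 h at 37C. Beta-lactamase reporter activity was measured via CCF4-AM FRET as the 460:530 nm ratio.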
# THRB (gene 7068) [13] = target: THRB (gene 7068) (UniProt P10828); test: TOX21_TRB_COA_Antagonist_Followup_ratio: Tox21 Thyroid Hormone Receptor beta Antagonism through Coactivator Recruitment Follow-Up Assay, Ratio (AID 2283967)
# Procedure, shortened: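 Coactivator recruitment to the GST-tagged TRb ligand-binding domain (5.0 nM) was read as the 520/495 nm TR-FRET ratio, using 200 nM fluorescein SRC-2 peptide and 2 nM terbium anti-GST. Scaled between DMSO and T3 wells; loss of signal fitted.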
# [14] = target: Retinoic acid receptor RXR-alpha (Homo sapiens) (UniProt P19793); test: TOX21_TR_RXR_BLA_Antagonist_Followup_ratio: Tox21 Thyroid Hormone Receptor beta Retinoid X Receptor alpha (RXRa) Antagonism Beta-lactamase (BLA) Follow-Up Assay, Ratio (AID 2283972)
# Procedure, shortened: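 Compounds were tested in triplicate at 11 concentrations on RXRa-bla HEK293T cells for 16 h. Substrate cleavage ratio, normalized to DMSO, gave the endpoint.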
# Sequence of Cellular tumor antigen p53 (Homo sapiens) (P04637 whole entry, looked up): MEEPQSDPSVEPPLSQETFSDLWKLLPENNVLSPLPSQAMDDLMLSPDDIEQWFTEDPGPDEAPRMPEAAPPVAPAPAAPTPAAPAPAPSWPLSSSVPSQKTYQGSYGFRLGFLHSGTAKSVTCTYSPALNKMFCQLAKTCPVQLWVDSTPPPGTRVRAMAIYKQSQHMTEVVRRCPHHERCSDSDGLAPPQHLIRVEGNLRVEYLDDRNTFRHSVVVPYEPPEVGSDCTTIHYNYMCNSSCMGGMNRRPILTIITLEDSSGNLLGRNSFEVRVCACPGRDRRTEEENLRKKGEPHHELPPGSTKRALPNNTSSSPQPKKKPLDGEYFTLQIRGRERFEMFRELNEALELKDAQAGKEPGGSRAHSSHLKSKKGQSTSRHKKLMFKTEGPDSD
# Sequence of THRB (gene 7068) (P10828 whole entry, looked up, the tested form may be a part): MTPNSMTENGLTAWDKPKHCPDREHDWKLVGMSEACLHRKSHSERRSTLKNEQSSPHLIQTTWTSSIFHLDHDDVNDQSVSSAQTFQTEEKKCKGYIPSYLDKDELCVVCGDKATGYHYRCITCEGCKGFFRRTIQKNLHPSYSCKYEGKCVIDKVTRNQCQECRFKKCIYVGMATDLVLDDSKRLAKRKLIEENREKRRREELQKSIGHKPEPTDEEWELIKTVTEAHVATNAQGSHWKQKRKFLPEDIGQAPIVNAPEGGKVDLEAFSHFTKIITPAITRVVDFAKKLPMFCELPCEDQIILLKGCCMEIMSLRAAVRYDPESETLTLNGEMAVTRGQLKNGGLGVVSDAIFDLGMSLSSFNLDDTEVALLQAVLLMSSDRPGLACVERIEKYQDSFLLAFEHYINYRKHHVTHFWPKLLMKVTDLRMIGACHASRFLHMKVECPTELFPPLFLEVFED
# Sequence of PGR (gene 5241) (P06401 whole entry, looked up): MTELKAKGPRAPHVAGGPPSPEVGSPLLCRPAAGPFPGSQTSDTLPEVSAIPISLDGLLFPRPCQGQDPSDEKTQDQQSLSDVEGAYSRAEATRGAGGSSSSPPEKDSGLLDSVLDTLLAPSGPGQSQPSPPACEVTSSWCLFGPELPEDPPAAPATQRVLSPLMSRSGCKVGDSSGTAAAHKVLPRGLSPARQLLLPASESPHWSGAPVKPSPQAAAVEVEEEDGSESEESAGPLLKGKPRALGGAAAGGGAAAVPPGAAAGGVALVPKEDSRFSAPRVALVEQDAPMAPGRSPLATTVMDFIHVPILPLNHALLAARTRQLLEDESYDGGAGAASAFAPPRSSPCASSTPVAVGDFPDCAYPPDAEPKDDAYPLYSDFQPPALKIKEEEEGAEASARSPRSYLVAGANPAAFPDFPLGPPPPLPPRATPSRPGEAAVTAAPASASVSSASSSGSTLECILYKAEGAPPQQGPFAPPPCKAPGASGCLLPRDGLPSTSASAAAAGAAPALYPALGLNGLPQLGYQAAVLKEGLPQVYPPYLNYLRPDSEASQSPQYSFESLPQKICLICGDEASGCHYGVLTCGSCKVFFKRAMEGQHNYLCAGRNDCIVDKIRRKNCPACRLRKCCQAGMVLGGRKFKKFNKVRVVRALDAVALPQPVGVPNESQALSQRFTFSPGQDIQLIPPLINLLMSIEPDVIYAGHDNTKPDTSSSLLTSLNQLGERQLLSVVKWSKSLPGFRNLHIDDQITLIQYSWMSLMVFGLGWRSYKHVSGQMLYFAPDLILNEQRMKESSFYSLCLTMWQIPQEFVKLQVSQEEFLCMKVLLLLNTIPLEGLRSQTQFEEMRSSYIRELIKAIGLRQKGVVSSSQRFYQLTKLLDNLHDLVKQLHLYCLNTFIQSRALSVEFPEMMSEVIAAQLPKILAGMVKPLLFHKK
# Sequence of Retinoic acid receptor RXR-alpha (Homo sapiens) (P19793 whole entry, looked up): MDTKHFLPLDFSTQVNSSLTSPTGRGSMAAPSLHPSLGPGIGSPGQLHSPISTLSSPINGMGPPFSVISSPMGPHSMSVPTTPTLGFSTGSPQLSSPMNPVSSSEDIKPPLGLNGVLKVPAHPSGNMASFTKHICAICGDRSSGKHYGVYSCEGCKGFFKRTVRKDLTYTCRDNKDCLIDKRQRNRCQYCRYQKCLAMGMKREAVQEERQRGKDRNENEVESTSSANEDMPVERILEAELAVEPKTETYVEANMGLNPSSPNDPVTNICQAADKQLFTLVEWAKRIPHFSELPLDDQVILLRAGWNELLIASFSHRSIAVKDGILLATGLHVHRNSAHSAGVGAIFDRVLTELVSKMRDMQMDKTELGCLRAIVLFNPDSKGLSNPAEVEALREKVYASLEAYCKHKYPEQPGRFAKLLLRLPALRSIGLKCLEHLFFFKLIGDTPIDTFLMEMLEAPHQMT
# Sequence of THRA (gene 7067) (P10827 whole entry, looked up, the tested form may be a part): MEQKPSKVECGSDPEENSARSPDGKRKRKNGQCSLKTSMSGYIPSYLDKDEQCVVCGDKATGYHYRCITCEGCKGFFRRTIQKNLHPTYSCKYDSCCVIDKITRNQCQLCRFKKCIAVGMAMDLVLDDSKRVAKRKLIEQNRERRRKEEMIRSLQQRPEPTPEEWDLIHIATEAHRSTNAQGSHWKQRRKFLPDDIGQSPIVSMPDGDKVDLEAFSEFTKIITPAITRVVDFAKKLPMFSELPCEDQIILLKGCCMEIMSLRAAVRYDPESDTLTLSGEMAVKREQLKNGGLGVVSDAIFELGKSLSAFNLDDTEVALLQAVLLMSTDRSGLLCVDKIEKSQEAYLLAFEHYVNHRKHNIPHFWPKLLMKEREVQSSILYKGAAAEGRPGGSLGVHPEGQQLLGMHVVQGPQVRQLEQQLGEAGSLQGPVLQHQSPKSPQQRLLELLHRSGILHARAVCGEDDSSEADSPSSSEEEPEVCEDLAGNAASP
structure (smiles),measurement,setting,value
CCCCCO,outcome,[1],inactive
same,outcome,[2],inactive
same,outcome,[3],inactive
CC(C)C(=O)O,outcome,[1],inactive
same,outcome,[4],inactive
same,outcome,[5],inactive
CCc1cccc(C)c1,outcome,[1],inactive
same,outcome,[4],inactive
same,outcome,[5],inactive
CC(=O)c1ccc2ccc3ccccc3c2c1,AC50,[1],85.8 µM (active)
same,outcome,[4],inactive
same,AC50,[5],80.9 µM (active)
same,AC50,[3],78.9 µM (active)
NNc1nnc(NN)c2ccccc12,outcome,[1],inactive
same,outcome,[4],inactive
same,outcome,[5],inactive
same,outcome,[6],inactive
same,outcome,[3],inactive
CCN(C)C(=O)Oc1cccc([C@H](C)N(C)C)c1,outcome,[1],inactive
same,outcome,[2],inactive
same,outcome,[3],inactive
Cc1ccnc2c1NC(=O)c1cccnc1N2C1CC1,outcome,[1],inactive
same,outcome,[4],inactive
same,outcome,[5],inactive
same,outcome,[6],inactive
same,outcome,[3],inactive
CCCCCCCCCCCCCCCCCC(=O)OCCO,outcome,[1],inactive
same,outcome,[4],inactive
same,outcome,[5],inactive
same,outcome,[6],inactive
same,outcome,[3],inactive
COc1cc(S(C)=O)ccc1-c1nc2ncccc2[nH]1 (configuration not stated),outcome,[1],inactive
same,outcome,[4],inactive
same,outcome,[5],inactive
same,outcome,[6],inactive
same,outcome,[3],inactive
CC(C)=CC(C)(C)C,outcome,[1],inactive
same,outcome,[4],inactive
same,outcome,[5],inactive
same,outcome,[6],inactive
same,outcome,[3],inactive
Cc1cc(NC(=O)C2=C(O)c3ccccc3S(=O)(=O)N2C)no1,outcome,[1],inactive
same,outcome,[4],inactive
same,outcome,[5],inactive
same,outcome,[6],inactive
same,outcome,[3],inactive
Brc1ccc(-c2ccccc2)cc1,outcome,[1],inactive
same,outcome,[2],inactive
same,outcome,[3],inactive
CCn1ccnc1CC1COc2ccccc2O1 (configuration not stated),outcome,[1],inactive
same,outcome,[4],inactive
same,outcome,[5],inactive
same,outcome,[6],inactive
same,outcome,[3],inactive
C[Se]CC[C@H](N)C(=O)O,outcome,[1],inactive
same,outcome,[4],inactive
same,outcome,[5],inactive
same,outcome,[6],inactive
same,outcome,[3],inactive
CN1CC(=O)N=C1N,outcome,[1],inactive
same,outcome,[4],inactive
same,outcome,[5],inactive
O=C1CC[C@H](C(=O)N2CCCCC2)N1,outcome,[1],inactive
same,outcome,[4],inactive
same,outcome,[5],inactive
same,outcome,[6],inactive
same,outcome,[3],inactive
CC(COc1ccccc1)NC(C)C(O)c1ccc(O)cc1 (configuration not stated),outcome,[1],inactive
same,outcome,[2],inactive
same,outcome,[3],inactive
CC/C=C(\C(=O)N[C@@H]1C(=O)N2C(C(=O)OCOC(=O)C(C)(C)C)=C(COC(N)=O)CS[C@H]12)c1csc(N)n1,outcome,[1],inactive
same,outcome,[4],inactive
Cl/C(=C\n1cncn1)c1ccc(Cl)cc1Cl,outcome,[1],inactive
same,outcome,[4],inactive
same,outcome,[5],inactive
same,outcome,[6],inactive
same,outcome,[3],inactive
same,outcome,PGR (gene 5241) [7],inactive
same,outcome,[8],inactive
same,outcome,PGR (gene 5241) [9],inactive
same,outcome,[10],inactive
CC(=O)OCC(=O)Nc1cc(C#N)cc(NC(=O)COC(C)=O)c1Cl,outcome,[1],inactive
same,outcome,[4],inactive
Nc1ccc2cc(S(=O)(=O)O)ccc2c1,outcome,[1],inactive
same,outcome,[4],inactive
same,outcome,[5],inactive
same,outcome,[3],inactive
CCCCCCCCCCCCCCCCCl,outcome,[1],inactive
same,outcome,[4],inactive
same,outcome,[5],inactive
same,outcome,[6],inactive
same,outcome,[3],inactive
O=C1OC(OC(=O)c2cccnc2Nc2cccc(C(F)(F)F)c2)c2ccccc21 (configuration not stated),outcome,[1],inactive
same,outcome,[2],inactive
same,outcome,[11],inactive
same,outcome,THRA (gene 7067),inactive
same,outcome,THRB (gene 7068) [12],inactive
same,outcome,THRB (gene 7068) [13],inactive
same,outcome,[14],inactive
Cc1cccc(C)c1OCC(C)N (configuration not stated),outcome,[1],inactive
same,outcome,[2],inactive
same,outcome,[3],inactive
CCCCCCCCCCCCCCBr,outcome,[1],inactive
same,outcome,[4],inactive
same,outcome,[6],inactive
same,outcome,[3],inactive
C=C(C)C(=O)OCCCCCCOC(=O)C(=C)C,outcome,[1],inactive
same,outcome,[5],inactive
same,outcome,[6],inactive
CCC(CO)(CO)[N+](=O)[O-],outcome,[1],inactive
same,outcome,[4],inactive
same,outcome,[6],inactive
